Screens as filed in PubChem BioAssay.
This is a sample that favours compounds with a hit; in the whole collection about 15% have one here.
DT40 TDP1 CPT – growth inhibition of DT40 Tdp1-/-;hTDP1 cells with camptothecin (screen for TDP1 inhibitors) | chicken DT40 Tdp1-/-;hTDP1 cells + 20 nM CPT, ATP luminescence, 48 h | actives 12% (n = 420,000) | AID 686979 | Potency, µM (highest dose often 46.2 µM), for inactives: at the highest dose activity change, negative = growth inhibition, actives largely listed as inhibitors; also: nearly all actives have a fitted effect of over 55% in size
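Chicken DT40 Tdp1-/- cells stably complemented with human TDP1 were seeded at 400 cells/well in medium containing 20 nM camptothecin, exposed to pin-transferred compounds, and grown at 37 °C for at least 48 hr. Viability was read as ATP luminescence.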
ELG1 repair inh – blocks ELG1-dependent DNA repair in HEK293T cells; HEK293T ELG1-luciferase reporter, luminescence, 16 h; DNA damage induced by 5-fluorouridine; Potency, µM (doses to about 46.1 µM), inactives show at the highest dose activity change, negative = inhibition, usual class: inhibitors; actives 2.3% (n = 330,000); AID 504467; also: nearly all actives have a fitted effect of over 55% in size
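Cells (2,000 per well) received 5-fluorouridine plus test compound or DMSO and were incubated 16 hr at 37 °C, 5% CO2. Luciferase activity was read by luminescence 30 min after ONE-Glo addition; signal suppression marked inhibition of damage-induced ELG1 function.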
ALOX12 inh – blocks human arachidonate 12S-lipoxygenase; P18054; purified 12hLO, xylenol orange hydroperoxide absorbance; Potency, µM (highest dose often 108 µM), without a hit: at the highest dose activity change, negative = inhibition, usual class: inhibitors; actives 1.1% (n = 580,000); AID 1671190
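Purified human 12hLO (150 nM final) in 25 mM Hepes, 0.01% Triton X-100, pH 7.0 was preincubated 15 min at room temperature with compound. Then 40 uM arachidonic acid was added, 30 min. Hydroperoxide was read by Fe-XO absorbance ratio 573/405 nm.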
RORg inh – ROR gamma (mouse) transcription inhibition; Drosophila S2 Gal4-RORgamma UAS-luciferase reporter, 20 h; actives 5.4% (n = 310,000); P51450; AID 2551; Potency, µM (doses to about 53.6 µM), for the others: top-dose activity change, negative = inhibition, usual class: inhibitors; also: nearly all actives have a fitted effect of over 60% in size
Target sequence (P51450 whole entry, looked up, the tested form may be a part): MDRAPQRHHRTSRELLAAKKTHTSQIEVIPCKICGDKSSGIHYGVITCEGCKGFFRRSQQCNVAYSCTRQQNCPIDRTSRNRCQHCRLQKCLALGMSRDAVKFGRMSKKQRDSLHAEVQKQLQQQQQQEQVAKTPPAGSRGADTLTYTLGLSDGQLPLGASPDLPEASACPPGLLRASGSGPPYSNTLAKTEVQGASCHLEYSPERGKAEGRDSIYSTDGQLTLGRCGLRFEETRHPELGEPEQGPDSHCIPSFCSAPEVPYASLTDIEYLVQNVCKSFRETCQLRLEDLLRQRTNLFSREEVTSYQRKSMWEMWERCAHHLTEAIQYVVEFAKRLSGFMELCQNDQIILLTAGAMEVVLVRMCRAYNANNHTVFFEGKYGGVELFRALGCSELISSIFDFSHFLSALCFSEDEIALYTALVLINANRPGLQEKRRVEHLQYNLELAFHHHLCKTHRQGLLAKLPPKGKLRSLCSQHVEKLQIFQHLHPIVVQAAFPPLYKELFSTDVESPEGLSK
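Luciferase reporter read in Schneider cells carrying Gal4-RORγ (mouse) and UAS-Photinus luciferase; cells given compound 1 h before 700 uM copper sulfate induction, then incubated 20 h at ambient temperature.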
TDP1 cell noCPT – qHTS for Inhibitors of human tyrosyl-DNA phosphodiesterase 1 (TDP1): qHTS in cells in absence of CPT | actives 15% (n = 420,000) | DT40 Tdp1-/- hTDP1 cells, no CPT, ATP luminescence, 48 h | Potency, µM (titrated, usually from 46.2 µM), inactives show at the highest dose activity change, negative = growth inhibition, actives largely listed as inhibitors | AID 686978, 2013; also: nearly all actives have a fitted effect of over 55% in size
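Luminescent ATP content (CellTiter-Glo) served as the growth readout. Knockout chicken DT40 cells expressing human TDP1 were exposed to compounds without camptothecin for a minimum 48 hr at 37 °C.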
VP16 counter – counter-screen for ROR gamma inhibitors: Gal4-VP16 reporter. Drosophila S2 Gal4-VP16 UAS-luciferase, luminescence, 20 h. Potency, µM (series often up to 53.6 µM), for inactives: at the highest dose activity, negative = inhibition, actives largely listed as inhibitors. actives 3.5% (n = 310,000);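 also: Gal4-VP16 expression switched on by copper sulfate through the metallothionein promoter; nearly all actives have a fitted effect of over 50% in size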
* = called active by the depositor; ? = inconclusive; nt = not tested or not shown; ! = not confirmed by another sample; [ ] = remark or other dose. Calls follow the shape of the dose curve; as a rule, active = well fitted curve in the direction sought with a large enough effect; inconclusive = small, poorly fitted or top-dose-only effect, or another doubt; inactive = no such curve, though single readings can be large; an effect the other way counts as inactive or inconclusive. % is scaled to controls: 0 for no effect and ±100 for the full control effect; potency is read from the fitted curve at half-maximal effect.

SMILES | DT40 TDP1 CPT | ELG1 repair inh | ALOX12 inh | RORg inh | TDP1 cell noCPT | VP16 counter
Cc1cccc(C(C)C)c1NC(=O)C(Sc1ccccc1)c1ccccc1 (centres undefined) | nt | nt | 20.1% | nt | nt | nt
CCOc1ncccc1C(=O)OCC(=O)c1ccc(Br)s1 | ? | 18.2% | -20.8% | nt | 4.61µM* | nt
CCC(Oc1ccc(F)cc1)C(=O)Nc1nc2c(s1)CCCC2 (centres undefined) | ? | nt | ? | nt | 16.4µM* | nt
CCn1c(=N)n(CC(O)COc2ccc(C)cc2)c2ccccc21 (centres undefined) | 11.6µM* | ? | 87.5% | -0.9% | 16.4µM* | -3.2%
Cn1nc(-c2ccc(OCC(=O)N3CCCCC3)cc2)c2ccccc2c1=O | nt | nt | -4.5% | nt | nt | nt
O=C(NC1CCCC1)c1ccc(Oc2nccnc2Sc2ccccc2)cc1 | nt | nt | -19.9% | nt | nt | nt
Cc1cccn2c(=O)c3cc(C(=O)NC4CCCC4)c(=N)n(CCCN4CCOCC4)c3nc12 | ? | 4.8% | ? | -7.2% | ? | -19.3%
COc1cc2c(-c3cc4ccccc4o3)cc(=O)oc2cc1C | nt | nt | 27.5% | nt | nt | nt
Cn1cnnc1Sc1cc(N2CCN(S(=O)(=O)c3ccc(Cl)c(Cl)c3)CC2)ccc1[N+](=O)[O-] | ? | 2.7% | -6.3% | -2.3% | 14.6µM* | 27.1%
CCc1cc(-c2[nH]ncc2-c2ccc([N+](=O)[O-])cc2)c(O)cc1OC | ? | 0.4% | nt | 12.6µM* | ? | 20µM*
CCOC(=O)[C@@H]1[C@H]2COc3ccccc3[C@H]2N2C(=O)N(c3ccc(Cl)cc3)C(=O)[C@]12C | ? | 2.1% | 11.2% | 23.0% | 20.6µM* | -0.7%
CCN(CC)CCn1c(=N)n(CC(O)COc2ccccc2)c2ccccc21 (centres undefined) | ? | ? | -8.6% | 10.7% | 18.4µM* | -3.0%
Cc1nn(Cc2ccc(C(=O)NC(C)(C)C)o2)c(C)c1Br | 23.1µM* | ? | -29.4% | ? | 11.6µM* | 10µM*
CCOC(=O)Cc1csc(NC(=O)c2ccc(S(=O)(=O)N3CCCCC3)cc2)n1 | -22.8% | -33.7% | 0.0% | ? | ? | ?
COC(=O)CN=Cc1c(C)[nH]n(-c2ccccc2)c1=O | -3.6% | 1.7% | 9.3% | 0.1% | -2.0% | 5.1%
CN1CCN(c2ncc3nc(-c4ccccc4)c(=O)n(Cc4ccc(F)cc4)c3n2)CC1 | -11.7% | nt | 35.5µM* | 4.5% | -29.6% | -18.7%
CCCCCCCCCCCC1=C(O)C(=O)C=C(O)C1=O | ? | nt | 3.43µM*! | -23.7% | ? | -10.2%
COc1ccc(-c2nc3sc(CCNC(=O)C(=O)Nc4ccc(OC)c(OC)c4)c(C)n3n2)cc1 | -5.5% | nt | -6.6% | nt | 1.0% | nt
NC(=O)c1cc(-c2csc(-c3cccnc3)n2)ccc1O | -23.3% | ? | ? | -7.9% | 13µM* | 12.7%
NC(=O)CC(NC(=O)Cc1cccc2ccccc12)c1ccc(N2CCc3ccccc3C2)c([N+](=O)[O-])c1 (centres undefined) | 16.4µM* | ? | ? | -11.7% | ? | -5.0%
Cc1ccc(CNC(=O)C2CCN(c3nc4c(C)cc(C)cc4s3)CC2)cc1 | nt | nt | -3.7% | nt | nt | nt
CC(NC(=O)/C=C/c1cccnc1)c1ccc(C(F)(F)F)cc1 (centres undefined) | nt | nt | 1.0% | nt | nt | nt
COc1ccc(NC(=O)c2cc(Br)c(Br)s2)cn1 | 0.1% | 4.3% | 12.6µM* | 28.3% | ? | 4.6%
O=C(COc1ccc(F)cc1)Nc1cccc(-c2nc3ccccc3o2)c1 | nt | nt | -15.7% | nt | nt | nt
